PubChem BioAssay
Active and inactive are the calls of the source.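 How the source made its calls: active means visual image review flags a hit and inhibition of aggregation exceeds 20%; inconclusive means visual hit but inhibition at or below 20%; inactive means no hit on visual image review.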 Where a SMILES comes first, the peptide text is derived from it. The star is where a group is joined. Boc = CC(C)(C)OC(=O)*

Test: reduction of polyQ htt aggregates in cells – imaging, exon1htt(103Q)mCFP cells, high-content imaging, primary screen (AID 483);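 further: compound exposure lasted 3 days before fixation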;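 on nuclei count: percent of the per-plate median nuclei count of sample wells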
Details: exon1htt(103Q)mCFP cell line, aggregate imaging, at 2 µM; inhibition of aggregation: stronger effect = higher value; nuclei count: measured here: cell count, toxicity

Row | Structure (SMILES) | inhibition of aggregation | nuclei count [%]
1 | Cc1nc2ccccc2c(=O)n1NC(=O)c1c(O)c2c(n(CC(C)C)c1=O)CCCC2 | 9.9% (inactive) | 76.7
2 | CCN(CC)C(=O)C1=C(C)NC(=O)NC1c1c(F)cccc1Cl (stereo not given) | -3.7% (inactive) | 116
3 | COc1ccccc1OCc1ccc(C(=O)OCC2CCCO2)o1 (stereo not given) | -10.7% (inactive) | 73.2
4 | Cc1nc(CNS(=O)(=O)c2ccc3c(c2)OCCO3)cs1 | 10.1% (inactive) | 106
5 | c1ccc(CC2CCN(Cc3nc(-c4ccccc4)no3)CC2)cc1 | -5.2% (inactive) | 81.6
6 | CC(C)(C)OC(=O)N1CCCC1C(=O)N1CCCC1C(=O)N1CCCC1C(=O)O (stereo not drawn) (Boc-Pro-Pro-Pro-OH; configuration not given here) | 4.5% (inactive) | 49.1
7 | Cc1[nH]c(=O)[nH]c(=O)c1S(=O)(=O)N1CCN(c2cccc(Cl)c2)CC1 | -23.7% (inactive) | 104
8 | Cc1csc(SCC(=O)NC(=O)NCc2ccccc2)n1 | -16.6% (inactive) | 114
9 | O=C1CC(N2CCC(C(=O)N3CCCCC3)CC2)C(=O)N1 (stereo not given) | 10.7% (inactive) | 115
10 | COc1ccc(S(=O)(=O)NC2CCCCC2)c(C)c1C | -3% (inactive) | 101
11 | O=C(NCc1ccccn1)c1ccc2nc(-c3ccco3)c(-c3ccco3)nc2c1 | -52.7% (inactive) | 82.3
12 | CN1CCCN(C(=O)c2cc(=O)[nH]c3ccccc23)c2nc3ccccc3nc21 | 5.4% (inactive) | 101
13 | COc1cc2c(cc1OC)CN(C(=O)COc1ccc(C#N)cc1)CC2 | 4.5% (inactive) | 91.8
14 | Cc1noc(C)c1C(=O)OCC(=O)Nc1ccccc1C(=O)NC(C)c1ccccc1 (stereo not given) | -4% (inactive) | 94.3
15 | CCc1c(C)nc(N2CCN(Cc3ccccc3)CC2)[nH]c1=O | 17.3% (inactive) | 120
16 | CCOc1ccc(CCNC(=O)CCc2nc(-c3ccc(OC)cc3)no2)cc1OCC | 1.2% (inactive) | 87.7
17 | O=C(O)CCCNS(=O)(=O)c1ccc(NCc2ccccc2)c(C(=O)O)c1 | 2.8% (inactive) | 87.1
18 | CN1CCN(C(=O)c2ccccc2N(Cc2ccccc2)S(C)(=O)=O)CC1 | 2.7% (inactive) | 111
19 | Cc1nc(=S)n(-c2ccccc2)[nH]1 | 16.1% (inactive) | 113
20 | Cc1ccc(S(=O)(=O)Cc2ccc(C(=O)NCCCN3CCN(C)CC3)o2)cc1 | -11.8% (inactive) | 101

Row | Structure (SMILES) | inhibition of aggregation | nuclei count [%]
21 | COc1cccc(-n2c(C)nc3c(cnn3-c3ccc(Cl)cc3)c2=O)c1 | -13.4% (inactive) | 94.3
22 | CC1(C)CC(=O)C(C=NCCc2ccc(S(N)(=O)=O)cc2)=C(O)C1 | -14.5% (inactive) | 114
23 | Cc1oc(-c2ccccc2)cc1C(N)=O | -1.4% (inactive) | 66.5
24 | O=C(Nc1ccc(N2CCOCC2)c(F)c1)c1ccncc1 | 0.1% (inactive) | 99.8
25 | COCn1c(COc2ccccc2)nc2ccccc21 | -10.6% (inactive) | 114
26 | COc1ccc(OC)c(C2=NOC(C(=O)NCCN3CCOCC3)C2)c1 (stereo not given) | 12.9% (inactive) | 96
27 | Cc1cc(C(=O)Nc2cc(C)n(Cc3ccc(Cl)cc3)n2)no1 | -10.6% (inactive) | 98.8
28 | Cc1cc(C(=O)CSCc2nnc3n(CCC(C)C)c(=O)c4ccccc4n23)c(C)n1C | -1.8% (inactive) | 94.2
29 | COc1ccc(-c2[nH]nc3c2C(c2ccccc2OC(=O)N2CCOCC2)C(C#N)=C(N)O3)cc1 (stereo not given) | -9.9% (inactive) | 104
30 | COC(=O)c1ccccc1NC(=O)Nc1cc(C)cc(C)n1 | -2.4% (inactive) | 71.9
31 | CCOC(=O)C1CCCN(Cc2nc(N)nc(Nc3ccccc3)n2)C1 (stereo not given) | -2.7% (inactive) | 104
32 | COCC(=O)Nc1sc2c(c1C(=O)OC)C(C(=O)OC)CC2 (stereo not given) | -1.9% (inactive) | 93.9
33 | Cc1ccnc(NC(=O)CCC(=O)N(CC(=O)NC2CCCCC2)c2cccc(C)c2C)c1 | -2.4% (inactive) | 103
34 | Cc1ccc(NC(=O)C2CCCN2C(=O)Oc2ccccc2)cc1 (stereo not given) | 3.9% (inactive) | 88.6
35 | c1ccc2[nH]c(CSc3nnc(-c4ccncc4)o3)nc2c1 | 5.8% (inactive) | 83
36 | Cc1ccc(-c2c3c(=O)n(C)c(=O)n(C)c3cn2CCCN2CCOCC2)cc1 | 1.2% (inactive) | 92.9
37 | CCOc1ccc(NC(=O)CN(C)S(=O)(=O)c2cccs2)cc1 | -4.9% (inactive) | 104
38 | CCn1ncc(C2=NOC(C(=O)NCc3ccc(Cl)cc3)C2)c1C (stereo not given) | -30.2% (inactive) | 36.3
39 | CCOC(=O)C1CCCN(C(=O)c2ccc(CS(=O)(=O)Cc3ccccc3C)o2)C1 (stereo not given) | 19.5% (inactive) | 76.5
40 | CC(C)C(=O)Nc1nnc(CCc2nnc(NC(=O)C(C)C)s2)s1 | 9.8% (inactive) | 89.2
